Most compounds without a hit are left out; they make up all but 4.7% or so of the library.
HSP90 inh – HSP90 refolding inhibition in rabbit reticulocyte lysate; luciferase refolding luminescence, 3 h; inhibition, % at 5.6 µM; 290,000 compounds, 0.91% hits; AID 1789;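 active = inhibition above the screen-wide mean plus 3 SD, computed separately per campaign, cut at about 16% in these data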;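 also: 0% = DMSO wells and 100% = 60 µM geldanamycin wells; inhibitors lower the luminescence because luciferase stays unfolded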
TWEAK-Fn14 inh – blocks TWEAK-Fn14 interaction in a reporter cell assay | TWEAK-stimulated Fn14 reporter cells, luciferase luminescence, 8 h | inhibition, % at 10 µM | 360,000 compounds, 2% hits; in the data active = inhibition above about 50%
TROY signal inh – inhibitors of TROY-dependent NF-kB signaling; Q293 LMP1-TROYcd NF-kB luciferase reporter, 4 h; inhibition, % at 10 µM; 360,000 compounds, 0.98% hits;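 active = compounds whose plate-normalised and pattern-corrected inhibition of the luciferase reporter signal at the single screening dose is 50% or more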
HSF1 activator – increases HSF-1 driven luciferase reporter signal | NIH3T3-HGL HSF-1 luciferase reporter, MG132, 8 h; 100% = twice DMSO control signal | activation, % at 9 µM | 300,000 compounds, 1.7% hits | AID 504408;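 active = mean replicate activation of at least 50% with a set share of replicates each reaching 50%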;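 also: 0% = median of the neutral control wells and 100% = twice that signal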
HSF1 inhib – HSF1 inhibition. 300,000 compounds, 0.77% hits. activity change, negative = inhibition, % at 7.5 µM (by protocol). AID 2098. NIH3T3-HGL HSE-luciferase, MG132-induced, luminescence 8 h; hits give low values;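 active = more than half of replicate wells show activity change below -50%, luminescence cut by over half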;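 also: luciferase reports HSF-1 transcriptional activity via heat shock element; 0% = median of DMSO wells and -100% = zero luminescence signal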
LMP1 NFkB inh – inhibitors of Epstein-Barr LMP1-induced NF-kappaB reporter. LMP1-induced NF-kappaB luciferase reporter cells, luminescence. inhibition, % at 12.5 µM. 350,000 compounds, 0.69% hits. AID 504558; in the data active = inhibition above about 41%;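 also: 0% = neutral control wells and 100% = reference inhibitor control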
* = called active by the depositor.

COc1ccccc1OCCCOc1ccc(C)cc1Br was read as HSP90 inh -4, TWEAK-Fn14 inh -50, TROY signal inh -72, HSF1 activator 57*, HSF1 inhib 35 and LMP1 NFkB inh -40.
CCOc1ccc(CCN2C(=S)N([C@@H](Cc3ccc(O)cc3)CN3CCC[C@@H]3CN3C(=S)NC[C@@H]3Cc3ccccc3)C[C@@H]2Cc2ccc(O)cc2)cc1 was read as TWEAK-Fn14 inh 16 and TROY signal inh 19.
For CC(C)N1C(=O)S/C(=C\c2ccc(-c3ccc(Cl)c(C(=O)O)c3)o2)C1=O the results were HSP90 inh 9, TWEAK-Fn14 inh 18, TROY signal inh -61, HSF1 activator 32, HSF1 inhib 16 and LMP1 NFkB inh -22.
Cc1ccc(S(=O)(=O)N2CCN(C(=O)CSc3nnnn3C)C2)cc1 was read as HSP90 inh -1, TWEAK-Fn14 inh -5, TROY signal inh 16, HSF1 activator 12, HSF1 inhib -4 and LMP1 NFkB inh 62*.
Screening Cc1cccc(C(=O)Nc2ccc3c(c2)nc(C)n3C)c1 returned HSP90 inh 8, TWEAK-Fn14 inh 59*, TROY signal inh 19, HSF1 activator 26, HSF1 inhib 13 and LMP1 NFkB inh 12.
Screening COc1cc(/C=C(\C#N)c2nc3ccccc3[nH]2)cc(OC)c1O returned HSP90 inh 4, TWEAK-Fn14 inh 18, TROY signal inh -31, HSF1 activator 38, HSF1 inhib 10 and LMP1 NFkB inh -1.
CCc1nc(Sc2nnnn2-c2ccccc2)c2c3c(sc2n1)CCCC3 was read as HSP90 inh -5, TWEAK-Fn14 inh 93*, TROY signal inh 55*, HSF1 activator 9, HSF1 inhib 10 and LMP1 NFkB inh 13.
COC(=O)c1ccccc1NC(=O)CSc1nnc(-c2ccc(C)cc2)o1 was read as HSP90 inh 4, HSF1 activator -48 and HSF1 inhib -40.
`Cc1c(NC(=O)C2CC(c3ccc(F)cc3)=NO2)c(=O)n(-c2ccccc2)n1C` (stereo not given) gave HSP90 inh -5, TWEAK-Fn14 inh 12, TROY signal inh 4, HSF1 activator -88, HSF1 inhib -84* and LMP1 NFkB inh 0.
Screening CC(NC(=O)C1CCCN1C(=O)c1cccs1)c1ccc(Cl)cc1Cl (stereo not given) returned TWEAK-Fn14 inh 1, TROY signal inh 6 and LMP1 NFkB inh -4.
O=C(COc1ccc(Cl)cc1)NCCCNC(=O)c1ccccn1 was read as HSP90 inh 6, TWEAK-Fn14 inh -2, TROY signal inh -18, HSF1 activator 84*, HSF1 inhib 30 and LMP1 NFkB inh 1.
For CCOc1cc2c(c3c1C(c1ccccc1)N(S(=O)(=O)c1ccc(C)cc1)C3)C(=O)C=CC2=O (stereo not given) the results were TWEAK-Fn14 inh 33 and TROY signal inh 16.
O=C1C(=O)N(CCN2CCOCC2)C(c2ccccn2)/C1=C(/O)c1ccccc1 (stereo not given) was read as HSP90 inh 1, TWEAK-Fn14 inh 63*, TROY signal inh 1, HSF1 activator -17, HSF1 inhib -6 and LMP1 NFkB inh 4.
Screening Cc1cccc2cc3c(N)c(C(=O)N4CCOCC4)sc3nc12 returned HSP90 inh 1, TWEAK-Fn14 inh -9, TROY signal inh -14, HSF1 activator 81*, HSF1 inhib 36 and LMP1 NFkB inh -24.
O=C(CCCN1C(=O)/C(=C/c2ccccc2Cl)SC1=S)NNC(=O)c1ccncc1 was read as HSP90 inh 5, TWEAK-Fn14 inh 79*, TROY signal inh 68*, HSF1 activator -33, HSF1 inhib -31 and LMP1 NFkB inh 8.
`Cc1cc(C)nc(CCNC(=O)c2cc(COc3ccc(F)cc3F)on2)n1` gave HSP90 inh 2, TWEAK-Fn14 inh -5, TROY signal inh -7, HSF1 activator 2, HSF1 inhib -4 and LMP1 NFkB inh -5.
CCOC(=O)c1sc(NC(=O)c2ccc(OC(C)=O)cc2)nc1C was read as HSP90 inh 6, TWEAK-Fn14 inh -10, TROY signal inh -29 and LMP1 NFkB inh -17.
Screening Cc1cc(OCc2cc(C(=O)NC(C)c3c(C)nn(C)c3C)no2)cc(C)c1Cl (stereo not given) returned HSP90 inh -4, TWEAK-Fn14 inh 20, TROY signal inh 4, HSF1 activator 54*, HSF1 inhib 36 and LMP1 NFkB inh -6.
For O=C(OCc1csc(-c2ccccc2)n1)c1cccs1 the results were HSP90 inh 2, TWEAK-Fn14 inh -5, TROY signal inh -20, HSF1 activator 91*, HSF1 inhib 52 and LMP1 NFkB inh -24.
CCN1C(=O)[C@H]2[C@@H](c3ccc(OC)cc3)N[C@]3(CCCN(Cc4ccc(Br)cc4)C3=O)[C@H]2C1=O was read as TWEAK-Fn14 inh -1, TROY signal inh -23 and LMP1 NFkB inh 3.
